Results filed as inconclusive are left out. Values without a mark were called inactive. Active and inactive are the calls of the source. Calls come from the whole dose curve; as a rule, active = well fitted cell-killing curve with a large enough effect in the repeat runs; inconclusive = weak or mixed curves, or effect the other way; inactive = flat fitted curve, though single readings scatter.
% is set by controls: 0 for no effect and ±100 for the full control effect; potency is the fitted concentration of half-maximal effect.

A short description of the test: qHTS RealTime-Glo MT Cell Viability Assay in HEK293 cells - 0 hour (AID 1224880). For activity change, negative = cytotoxicity: top concentration of the series differs between compounds. Note: nearly all actives have a fitted effect of over 45% in size. Conditions: RealTime-Glo luminescence; series mostly up to 76.8 µM; activity change, negative = cytotoxicity: at the top concentration. The source says: U.S. Tox21 Program National Center for Advancing Translational Sciences [NCATS] NIH Chemical Genomics Center [NCGC] U.S. Environmental Protection Agency [EPA] National Institutes of Environmental Health Sciences [NIEHS] National Toxicology Program [NTP] U.S. Food and Drug Administration [FDA] Tox21 Assay Overview: Measure of cell viability is critical in the cell-base assay. Analysis of cell viability is necessary for the characterization of cell responses to cytotoxic drugs and environmental stress. A RealTime-Glo MT Cell Viability Assay to monitor cell viability in real time of continues cell culture during 40 hours of compound treatment was used to screen Tox21 10K library compounds in Hek293 cells. The RealTime-Glo MT Cell Viability Assay is a nonlytic, homogeneous, bioluminescent method to measure cell viability in real time using a simple, plate-based method. The assay involves adding NanoLuc luciferase and a cell-permeant prosubstrate to cells in culture. Viable cells reduce the proprietary prosubstrate to generate a substrate for NanoLuc luciferase. This substrate diffuses from cells into the surrounding culture medium, where it is rapidly used by the NanoLuc Enzyme to produce a luminescent signal. The signal correlates with the number of viable cells, making the assay well suited for cytotoxicity studies.
Tox21 Assay Protocol Summary: The mixture of Hek293 cell suspension and reagents were dispensed at 600cells/6 ul/well in 1536-well tissue culture treated black solid bottom plates using a Multidrop dispenser. After the assay plates were incubated at a 37 C/5% CO2 incubator for 5 hours, 23 nL of compounds dissolved in DMSO, positive and negative controls was transferred to the assay plate by a pintool work station. The plates were incubated at 37 C for 40 hours. The luminescence intensity were measured at 0h, 8h, 16h, 24h, 32h and 40h time points using ViewLux plate reader during compound treatment.
Take `CCCCCCCCCCCCCCCCCBr`: the activity change, negative = cytotoxicity is -0.712% [at 15.8 µM].

With `CCCCC(CC)(CO)CO`, the “activity change, negative = cytotoxicity” value is -7.42%.

As for `CCOc1cc(OCC)c(C(=O)CCC(=O)O)cc1OCC`, the “activity change, negative = cytotoxicity” value is -3.55% [at 35.3 µM].

Turning to `CCCCCCOC(=O)CCC`, the “activity change, negative = cytotoxicity” value was -7.92%.

In the case of `N#Cc1c(F)cccc1F`, the “activity change, negative = cytotoxicity” value was 1.59%.

With `CCCCCCCCCCCCCCCBr`, the “activity change, negative = cytotoxicity” value is 1.03% [at 35.3 µM].

For `S=C(S)NCCNC(=S)S`, the “activity change, negative = cytotoxicity” value is -11.6%.

As for `CCCCOCCOCCOCCOCCO`, the “activity change, negative = cytotoxicity” value was 6.34%.

As for `CCCCCCCCCCCCCCCC(=O)OC/C=C(C)/C=C/C=C(C)/C=C/C1=C(C)CCCC1(C)C`, the “activity change, negative = cytotoxicity” value was -4.75%.

Take `Cc1cc(O)ccc1N`: the Potency is 12.4 µM (active).

On to `CC(=O)c1ccc2c(c1)[C@H](NC(=O)c1ccc(F)cc1)[C@@H](O)C(C)(C)O2`, for which the “activity change, negative = cytotoxicity” value was -0.225%.

As for `Cc1ccc2c(ccc3ccccc32)c1`, the “activity change, negative = cytotoxicity” value is -6.86%.

As for `CCCOc1ccc2nc(NC(=O)OC)[nH]c2c1`, the “activity change, negative = cytotoxicity” value was 0.888% [at 35.3 µM].

Consider `CC/C(=C\C(=N/O)C(N)=O)C(C)[N+](=O)[O-]` (stereo not given), for which the “activity change, negative = cytotoxicity” value is -0.443%.

`CCc1nn(C2CCCCC2)c2cc(C3(C#N)CCC(C(=O)O)CC3)ccc12` (stereo not given): the “activity change, negative = cytotoxicity” value is -19.5%.

For `CC(C)NCC(O)c1cc(O)cc(O)c1` (stereo not given), the “activity change, negative = cytotoxicity” value is -8.48% [at 35.3 µM].

For the compound `Nc1nc(N)c(-c2ccccc2)s1`, the “activity change, negative = cytotoxicity” value is 8.12% [at 35.3 µM].

For the compound `CCOc1ccc2[nH]cc(C(=O)NCc3ccccc3)c(=O)c2n1`, the “activity change, negative = cytotoxicity” value was 0.805%.

Regarding `CCCCOC(=O)/C=C\C(=O)OCCCC`, the “activity change, negative = cytotoxicity” value was 11.7%.

In the case of `Cn1sccc1=O`, the Potency result is “inactive”.

As for `C[Si](C)O[Si](C)(C)O[Si](C)(C)O[Si](C)C`, the “activity change, negative = cytotoxicity” value is 11.5%.

As for `CCCCc1cc2ccccc2c(OCCN(C)C)n1`, the “activity change, negative = cytotoxicity” value is -0.77% [at 35.3 µM].

For the compound `COc1ccccc1OC(=O)Oc1ccccc1OC`, the “activity change, negative = cytotoxicity” value is 7.02% [at 35.3 µM].

Regarding `COC(Cc1ccccc1)OC`, the “activity change, negative = cytotoxicity” value is 2.02%.

For the compound `Nc1ccc(C(=O)Nc2ccccc2N)cc1`, the “activity change, negative = cytotoxicity” value is -4.35% [at 35.3 µM].

Consider `C=CC(=O)OCCOC(=O)CCC(=O)O`, for which the “activity change, negative = cytotoxicity” value is 3.04%.

As to `Cc1ccccn1`, the “activity change, negative = cytotoxicity” value was 2.91%.

Take `C=Cc1c(C)c2cc3[nH]c(cc4nc(cc5nc(cc1[nH]2)C(C)=C5CCC(=O)O)C(CCC(=O)O)=C4C)c(C)c3C=C`: the “activity change, negative = cytotoxicity” value is -1.85% [at 35.3 µM].

Turning to `CC(C)c1ccccc1C(C)C`, the “activity change, negative = cytotoxicity” value was -15.7%.

`CN(C)CC[C@@H](c1ccc(Br)cc1)c1ccccn1`: the “activity change, negative = cytotoxicity” value was -7.14% [at 35.3 µM].

As to `Cc1ccc(O)c([C@H](CCN(C(C)C)C(C)C)c2ccccc2)c1`, the “activity change, negative = cytotoxicity” value is 16.1% [at 35.3 µM].

On to `O=C(Cl)c1ccc([N+](=O)[O-])cc1`, for which the “activity change, negative = cytotoxicity” value was -0.465%.

On to `O=C(O)c1cccc(N(Cc2cccnc2)c2ccc(OC(F)F)c(OC(F)F)c2)c1`, for which the Potency is 19.5 µM (active).

As to `COC(=O)CSc1cc(N=c2sc(=O)n3n2CCCC3)c(F)cc1Cl`, the “activity change, negative = cytotoxicity” value is -17.5%.

In the case of `Cc1cccc(C(C)(C)C)c1O`, the “activity change, negative = cytotoxicity” value is 2.19%.

For the compound `CCCCCCCCCC=O`, the “activity change, negative = cytotoxicity” value was 6%.

On to `OC(CCN1CCCCC1)(c1ccccc1)C1CCCCC1` (stereo not given), for which the “activity change, negative = cytotoxicity” value is 25.8% [at 35.3 µM].

For the compound `CCC(=O)OC(C)(C)C1CC=C(C)CC1` (stereo not given), the “activity change, negative = cytotoxicity” value was -0.261%.

With `CC1(C)[C@H]2CC[C@]1(C)[C@H](O)C2`, the “activity change, negative = cytotoxicity” value is 1.45%.

Take `O=C(O)C(c1ccc(Cl)cc1)c1ccc(Cl)cc1`: the “activity change, negative = cytotoxicity” value was -6.1%.

Values taken from PubChem BioAssay (Tox21).
